These results are taken from PubChem BioAssay (Tox21).

Assay [1] in a line: qHTS assay to identify small molecule antagonists of the thyroid receptor (TR) signaling pathway - cell viability counter screen (AID 743064). Note: nearly all actives have a fitted effect of over 50% in size. Note: potency is the fitted concentration of half-maximal effect. The procedure, abridged:
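In rat pituitary GH3.TRE-Luc reporter cells co-exposed to compound and 1 nM T3 for 23.5 h, cytotoxicity was assessed with CellTiter-Fluor in the same wells, read by fluorescence.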

Assay [2] is described as follows: qHTS assay to identify small molecule antagonists of the thyroid receptor (TR) signaling pathway (AID 743065). Note: nearly all actives have a fitted effect of over 55% in size. Note: potency is the fitted concentration of half-maximal effect. Summed up: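 GH3.TRE-Luc rat pituitary cells carrying two TR response elements driving luciferase were plated for 4 h, given compound plus 1 nM T3 (final), and incubated 23.5 h at 37 C. ONE-Glo luminescence measured reporter inhibition; CellTiter-Fluor fluorescence tracked cytotoxicity.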
On the technique in general: Quantitative high-throughput screening tests each substance at several concentrations.

Assay [3] concerns thyroid hormone receptor (rat, GH3 cells). The assay is described as follows: qHTS assay to identify small molecule agonists of the thyroid receptor (TR) signaling pathway (AID 743066; calls by dose curve).
Assay [4] is described as follows: qHTS assay to identify small molecule antagonists of the estrogen receptor alpha (ER-alpha) signaling pathway using the BG1 cell line - cell viability counter screen (AID 743081).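 Note: compound given together with 17beta-estradiol as the ER stimulus; nearly all actives have a fitted effect of over 45% in size.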 Note: potency is the fitted concentration of half-maximal effect.
Another assay concerns the target Aromatase (Homo sapiens) (UniProt P11511). As to the kind of experiment: qHTS assay to identify aromatase inhibitors (AID 743083). Note: nearly all actives have a fitted effect of over 55% in size. Note: potency is the fitted concentration of half-maximal effect.
A short description of assay [5]: qHTS assay to identify aromatase inhibitors - cell viability counter screen (AID 743084).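 Note: cells stimulated with testosterone during compound exposure; nearly all actives have a fitted effect of over 55% in size.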 Note: potency is the fitted concentration of half-maximal effect.
The target in assay [6] is Aryl hydrocarbon receptor (Homo sapiens) (UniProt P35869). The assay is described as follows: qHTS assay to identify small molecule that activate the aryl hydrocarbon receptor (AhR) signaling pathway (AID 743085).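 For activation: HG2L7.5c1 human HepG2 liver cells with stably integrated DRE-driven firefly reporter; series mostly up to about 70 µM.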 Note: nearly all actives have a fitted effect of over 15% in size. Note: potency is the fitted concentration of half-maximal effect. The procedure, abridged: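 AhR agonist activity is inferred from enhanced light output of a DRE-controlled firefly luciferase reporter in HepG2 cells, measured with ONE-Glo following 24 h treatment at 37C.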
Aryl hydrocarbon receptor (Homo sapiens), sequence (P35869 whole entry, looked up): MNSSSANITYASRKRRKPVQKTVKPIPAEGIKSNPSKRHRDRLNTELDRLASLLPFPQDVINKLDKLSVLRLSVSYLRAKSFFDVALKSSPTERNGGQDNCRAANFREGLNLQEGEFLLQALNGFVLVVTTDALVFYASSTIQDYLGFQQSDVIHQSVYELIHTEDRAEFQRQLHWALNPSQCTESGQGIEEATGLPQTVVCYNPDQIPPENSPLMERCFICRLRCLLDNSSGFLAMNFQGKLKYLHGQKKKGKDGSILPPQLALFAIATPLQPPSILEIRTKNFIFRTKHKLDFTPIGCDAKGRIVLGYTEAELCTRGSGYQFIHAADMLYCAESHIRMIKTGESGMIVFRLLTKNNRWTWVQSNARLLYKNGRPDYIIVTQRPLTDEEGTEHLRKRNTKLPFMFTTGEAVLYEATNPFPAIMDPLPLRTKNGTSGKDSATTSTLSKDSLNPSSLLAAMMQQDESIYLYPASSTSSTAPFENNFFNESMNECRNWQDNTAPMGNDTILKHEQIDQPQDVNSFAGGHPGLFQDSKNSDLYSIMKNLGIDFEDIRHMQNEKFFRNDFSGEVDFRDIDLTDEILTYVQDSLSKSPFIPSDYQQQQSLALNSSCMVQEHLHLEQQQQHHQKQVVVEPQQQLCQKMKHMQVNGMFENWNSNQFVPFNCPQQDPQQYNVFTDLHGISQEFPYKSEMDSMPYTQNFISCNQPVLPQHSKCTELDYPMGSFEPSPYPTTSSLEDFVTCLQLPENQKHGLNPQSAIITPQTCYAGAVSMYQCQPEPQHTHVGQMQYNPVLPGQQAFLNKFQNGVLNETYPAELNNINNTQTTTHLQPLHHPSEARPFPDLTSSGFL

The nature of assay [7]: qHTS assay to identify small molecule that activate the aryl hydrocarbon receptor (AhR) signaling pathway - cell viability counter screen (AID 743086). Note: nearly all actives have a fitted effect of over 45% in size. Note: potency is the fitted concentration of half-maximal effect. Summed up: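 HepG2-AhR-luc (HG2L7.5c1) cells, 4000/well, were preincubated 5 h at 37C, exposed to compound in qHTS format for 24 hr at 37C, then given CellTiter-Fluor for 30 min; viability was read as fluorescence in the reporter wells.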

In assay [8] the target is Peroxisome proliferator-activated receptor gamma (Homo sapiens) (UniProt P37231). The assay is described as follows: qHTS assay to identify small molecule agonists of the peroxisome proliferator-activated receptor gamma (PPARg) signaling pathway (AID 743094; active = well fitted activation curve with a large enough effect in the signal ratio in the repeat runs, not every such curve was filed as active; the % refers to the signal ratio). The procedure, abridged:
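GeneBLAzer PPARg UAS-bla HEK293H cells were plated, rested 5 h, then exposed to compounds for 17 h at 37C. Beta-lactamase activity was read by LiveBLAzer B/G FRET substrate fluorescence after 1 h at room temperature.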

Assay [9] is described as follows: qHTS assay to identify small molecule antagonists of the peroxisome proliferator-activated receptor gamma (PPARg) signaling pathway - cell viability counter screen (AID 743194). Note: nearly all actives have a fitted effect of over 55% in size. Note: potency is the fitted concentration of half-maximal effect. The procedure, abridged: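 PPARg-UAS-bla HEK293H cells were plated, rested 5 h at 37 C, then treated with compounds plus rosiglitazone (50 nM final) for 17 h at 37 C; viability was then read by CellTiter-Glo luminescence after 30 min at room temperature.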

Assay [10] in a line: qHTS assay for small molecule agonists of the antioxidant response element (ARE) signaling pathway (AID 743202; active = well fitted activation curve with a large enough effect in the signal ratio in the repeat runs, not every such curve was filed as active; the % refers to the signal ratio; note: potency is the fitted concentration of half-maximal effect). The procedure, abridged: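 Compounds delivered in DMSO to ARE-bla HepG2 cells (2,000 cells/well, pre-incubated 5 h) and left 16 h at 37 C. LiveBLAzer B/G FRET substrate then added for 2 h at RT before fluorescence reading.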
Assay [11] in a line: qHTS assay for small molecule agonists of the antioxidant response element (ARE) signaling pathway - cell viability counter screen (AID 743203; calls by dose curve; note: nearly all actives have a fitted effect of over 55% in size; note: potency is the fitted concentration of half-maximal effect). The procedure, abridged:
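ARE-bla HepG2 cells were plated, rested 5 h at 37C/5% CO2, then exposed to compounds in DMSO for 16 h. Viability was read as CellTiter-Glo luminescence after 30 min at room temperature, in the same wells as the ARE screen.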

Assay [12] in a line: qHTS assay for small molecule activators of the heat shock response signaling pathway - cell viability counter screen (AID 743209). Note: nearly all actives have a fitted effect of over 50% in size. Note: potency is the fitted concentration of half-maximal effect. The procedure, abridged:
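HSE-bla HeLa cells plated overnight, then exposed to Tox21 compounds (23 nL in DMSO) for 5 h at 37 C. After the bla reporter read, CellTiter-Glo was added in the same wells and luminescence read after 30 min at room temperature.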

Assay [13] is described as follows: qHTS assay for small molecule activators of the heat shock response signaling pathway (AID 743210; active = well fitted activation curve with a large enough effect in the signal ratio in the repeat runs, with a control signal flat, not every such curve was filed as active; the % refers to the signal ratio;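 note: HeLa cells with beta-lactamase reporter driven by heat shock elements; series mostly up to about 63 µM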). The procedure, abridged:
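Reporter gene assay: HeLa cells stably bearing an HSE-bla construct, compound treatment 5 h at 37 C, LiveBLAzer substrate 2.5 h at RT, fluorescence intensity.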

Assay [14] in a line: qHTS assay to identify small molecule antagonists of the estrogen receptor alpha (ER-alpha) signaling pathway - cell viability counter screen (AID 743074; calls by dose curve;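 note: HEK293 cells carrying ER-alpha-UAS-bla reporter stimulated with 17beta-estradiol; nearly all actives have a fitted effect of over 45% in size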).
Assay [15] deals with Estrogen receptor (Homo sapiens) (UniProt P03372). As to the kind of experiment: qHTS assay to identify small molecule agonists of the estrogen receptor alpha (ER-alpha) signaling pathway (AID 743075; calls by dose curve;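 note: HEK293 GripTite cells with ER-alpha and UAS-driven beta-lactamase reporter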).
Estrogen receptor (Homo sapiens), sequence (P03372 whole entry, looked up): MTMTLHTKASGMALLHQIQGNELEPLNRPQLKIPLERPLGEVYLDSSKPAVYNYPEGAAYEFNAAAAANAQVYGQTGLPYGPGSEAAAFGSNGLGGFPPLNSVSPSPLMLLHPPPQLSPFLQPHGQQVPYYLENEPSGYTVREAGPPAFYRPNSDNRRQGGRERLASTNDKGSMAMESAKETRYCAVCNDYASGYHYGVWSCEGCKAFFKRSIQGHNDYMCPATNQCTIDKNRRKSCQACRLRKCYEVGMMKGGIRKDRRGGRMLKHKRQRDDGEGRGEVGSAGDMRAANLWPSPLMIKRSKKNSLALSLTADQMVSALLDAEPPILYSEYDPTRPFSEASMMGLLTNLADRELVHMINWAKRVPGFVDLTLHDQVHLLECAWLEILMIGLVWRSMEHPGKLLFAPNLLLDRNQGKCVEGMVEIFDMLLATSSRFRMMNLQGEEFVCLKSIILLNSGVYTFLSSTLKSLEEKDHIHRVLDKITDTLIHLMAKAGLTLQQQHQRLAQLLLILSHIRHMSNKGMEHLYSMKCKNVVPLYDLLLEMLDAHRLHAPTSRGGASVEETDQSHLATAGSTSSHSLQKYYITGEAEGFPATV
Assay [16] deals with Peroxisome proliferator-activated receptor gamma (Homo sapiens) (UniProt P37231). As to the kind of experiment: qHTS assay to identify small molecule antagonists of the peroxisome proliferator-activated receptor gamma (PPARg) signaling pathway (AID 743191; calls by dose curve; note: series mostly up to about 63 µM; nearly all actives have a fitted effect of over 30% in size). The procedure, abridged: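 GeneBLAzer PPARg UAS-bla HEK293H cells carrying a UAS-driven beta-lactamase reporter were plated at 3000 cells/well, preincubated 5 h at 37C, then given compound for 17 h at 37C; LiveBLAzer B/G FRET substrate was read after 1 h at room temperature.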
Peroxisome proliferator-activated receptor gamma (Homo sapiens), sequence (P37231 whole entry, looked up): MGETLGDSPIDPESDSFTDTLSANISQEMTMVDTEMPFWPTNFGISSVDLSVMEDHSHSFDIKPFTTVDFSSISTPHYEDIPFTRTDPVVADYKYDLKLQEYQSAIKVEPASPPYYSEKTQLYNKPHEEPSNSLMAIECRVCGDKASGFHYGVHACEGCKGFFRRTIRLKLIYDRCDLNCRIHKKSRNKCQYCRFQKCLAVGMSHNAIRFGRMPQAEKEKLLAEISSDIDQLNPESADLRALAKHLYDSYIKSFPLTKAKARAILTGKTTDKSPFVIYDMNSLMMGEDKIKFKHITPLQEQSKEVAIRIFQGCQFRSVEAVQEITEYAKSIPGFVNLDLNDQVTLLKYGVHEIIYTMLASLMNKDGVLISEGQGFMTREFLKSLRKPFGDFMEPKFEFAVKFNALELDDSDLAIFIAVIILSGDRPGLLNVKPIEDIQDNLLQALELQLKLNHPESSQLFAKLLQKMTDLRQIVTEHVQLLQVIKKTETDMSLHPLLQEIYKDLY

Assay [17] has as its target Estrogen receptor (Homo sapiens) (UniProt P03372). The assay is described as follows: qHTS assay to identify small molecule antagonists of the estrogen receptor alpha (ER-alpha) signaling pathway (AID 743069; active = well fitted curve in the direction sought with a large enough effect in the signal ratio in the repeat runs, not every such curve was filed as active; the % refers to the signal ratio). The procedure, abridged:
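Estradiol-stimulated ER-alpha-UAS-bla HEK293 cells, 18 hr compound exposure at 37C. LiveBLAzer B/G substrate, 2 hr RT, fluorescence read.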

Assay [18] has the same target. The assay is described as follows: qHTS assay to identify small molecule agonists of the estrogen receptor alpha (ER-alpha) signaling pathway using the BG1 cell line (AID 743079). Note: nearly all actives have a fitted effect of over 20% in size.
A short description of assay [19]: qHTS assay to identify small molecule antagonists of the estrogen receptor alpha (ER-alpha) signaling pathway using the BG1 cell line (AID 743080; calls by dose curve;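 note: BG1 cells stimulated with 17beta-estradiol alongside compound; series mostly up to about 70 µM; nearly all actives have a fitted effect of over 25% in size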). The procedure, abridged:
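Quantitative HTS on the Tox21 10K library: BG1 cells with endogenous ER-alpha and ERE-luciferase reporter, 17beta-estradiol stimulation, 21.5 h compound exposure, luminescence endpoint with parallel fluorescence cytotoxicity counter-read.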

The structures appear in SMILES notation. Several values for one entry are separate records, joined by “and”; a condition that tells them apart may be missing. Equal values may be shown once. Inconclusive results are not listed. Some compounds were tested as several samples or in several runs, with calls that do not always agree. Activity calls are given as the source filed them. Unless noted, calls come from the whole dose curve; as a rule, active = well fitted curve in the direction sought with a large enough effect in the repeat runs; inconclusive = weak or mixed curves; inactive = no such curve, though single readings can be large; an effect the other way counts as inactive or inconclusive.

Aromatase (Homo sapiens), sequence (P11511 whole entry, looked up): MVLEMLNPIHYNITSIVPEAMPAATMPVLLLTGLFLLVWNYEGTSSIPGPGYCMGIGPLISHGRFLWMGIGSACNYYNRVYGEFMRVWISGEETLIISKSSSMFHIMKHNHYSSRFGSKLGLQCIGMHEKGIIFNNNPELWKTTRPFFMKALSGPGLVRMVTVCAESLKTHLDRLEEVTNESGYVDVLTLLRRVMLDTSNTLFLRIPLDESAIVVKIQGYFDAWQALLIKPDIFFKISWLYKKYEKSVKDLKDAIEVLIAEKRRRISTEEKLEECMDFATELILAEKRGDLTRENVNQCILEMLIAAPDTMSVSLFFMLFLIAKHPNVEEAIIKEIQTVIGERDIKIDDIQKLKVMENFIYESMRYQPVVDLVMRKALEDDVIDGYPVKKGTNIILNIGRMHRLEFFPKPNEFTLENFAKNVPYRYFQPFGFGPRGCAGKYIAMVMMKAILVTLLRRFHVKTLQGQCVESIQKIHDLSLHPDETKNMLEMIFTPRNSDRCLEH

For `CCCNCCC`, the Potency result (in assay [1]; in assay [2]; in assay [4]; with Aromatase (Homo sapiens); in assay [5]; in assay [6]) was “inactive” throughout. Besides, the Potency result in assay [7], in assay [8], in assay [9], in [10], in [11] and in [12] was “inactive” throughout. Besides, in assay [13], the Potency result was “inactive”. Also, the call in assay [3] was inactive.

For the compound `O=C(O)c1cc(O)c2ccccc2c1O`, the Potency was 9.69 µM (active) in assay [1]; 9.69 µM (active) with Aromatase (Homo sapiens); 15.4 µM (active) in assay [5]; 4.86 µM (active) in assay [6]; 54.5 µM (active) in [7]; 49 µM (active) in assay [9]. Besides, the Potency in assay [12] is 21.9 µM (active). In addition, the compound was called inactive in assay [3]. Moreover, the Potency entry in [14] and in assay [15] was “inactive” each time.

`Cc1cc(-c2ccc(N=Nc3cc(S(=O)(=O)O)c4ccccc4c3N)c(C)c2)ccc1N=Nc1cc(S(=O)(=O)O)c2ccccc2c1N`: the Potency in [1] is 61.4 µM (active); in assay [2], 27.4 µM (active); in assay [4], 30.8 µM (active); in assay [10], 12.3 µM (active). Further, the result in [3] was inactive. Besides, the Potency result in assay [5], in assay [6], in assay [7], in [16], in assay [9] and in assay [11] was “inactive” each time. The Potency entry in [12] and in [13] was “inactive” in each case.

In the case of `CCOc1ccc2ccccc2c1C(=O)N[C@@H]1C(=O)N2[C@@H]1SC(C)(C)[C@@H]2C(=O)O`, the Potency entry in [1], in [17], in [14], in assay [15], in assay [18] and in assay [19] was “inactive” each time. Besides, the Potency result (in [4]; in the assay with Aromatase (Homo sapiens); in assay [5]; in assay [6]; in assay [7]; in assay [8]) was “inactive” in each case. The Potency entry in assay [9], in assay [11] and in [12] was “inactive” each time. In addition, the call in assay [3] was inactive.

As for `COCCOc1cc2cc(C(=O)NC3CCN(C(C)C)CC3)n(CC(=O)Nc3ccc(Cl)cn3)c2cn1`, the Potency in assay [1] is 60.4 µM (active). Besides, the outcome in assay [3] was inactive. Besides, the Potency result (in [14]; in assay [4]; in the assay with Aromatase (Homo sapiens); in [5]; in [7]; in [9]) was “inactive” each time. In addition, the Potency entry in assay [10] and in assay [11] was “inactive” throughout.

Take `CCOC(=O)c1ccc(C2CCC(NC[C@H](O)COc3ccc(O)c(NS(C)(=O)=O)c3)CC2)cc1` (some centres not stated): the Potency is 39.9 µM (active) in [1], 28.3 µM (active) in assay [2] and 50.2 µM (active) in assay [11]. The Potency entry in assay [4], in assay [6], in assay [12] and in [13] was “inactive” throughout.

With `[Cu+]`, the Potency entry in assay [1], in assay [17], in assay [14], in assay [15], in [4] and in [7] was “inactive” in each case. The Potency entry in assay [9], in [11] and in assay [12] was “inactive” throughout. Further, the call in [3] was inactive.

Regarding `O=S(=O)(O)c1ccc(N=Nc2c(O)ccc3ccccc23)cc1`, the Potency in [1] was 30.6 µM (active); in assay [4], 27.3 µM (active); in assay [5] it was 17.2 µM (active); in assay [6], 27.3 µM (active). Besides, the call in assay [3] was inactive. Besides, the Potency entry in assay [17], in assay [14], in assay [15], in assay [18], in assay [16] and in assay [9] was “inactive” in each case. Further, in assay [13], the Potency entry is “inactive”.

Take `CC(C)(C)c1ccc(C(O)CCCN2CCC(C(O)(c3ccccc3)c3ccccc3)CC2)cc1` (configuration not stated): the Potency entry in assay [1] is “inactive and 5.96 µM (active)”; in the assay with Aromatase (Homo sapiens), “inactive and 29.8 µM (active)”; in assay [9] it was 13.3 µM (active); in [12], 21.1 µM (active). Further, the call in assay [3] was inactive. The Potency entry in assay [17], in assay [14], in assay [15], in assay [18], in [19] and in assay [4] was “inactive” throughout. Also, the Potency result in [5], in assay [6], in assay [7] and in assay [8] was “inactive” throughout.
